High-throughput results deposited in PubChem BioAssay by several laboratories.
The list is not random: actives were taken first. Their share in the collection is about 3.9%.
TRAIL sens C8: caspase-8 TRAIL sensitization | NB7+C8 cells + TRAIL, ATPlite viability luminescence | inhibition (viability loss, TRAIL sensitization), % at 10 µM | actives 1% (n = 360,000) | AID 624354;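 active = compounds causing at least 50% loss of cell viability in the single-dose screen, relative to plate controls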
TROY signal inh: TROY signaling inhibition. inhibition, % at 10 µM. actives 0.98% (n = 360,000). Q293 LMP1-TROYcd NF-kB luciferase reporter, 4 h;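 active = compounds whose plate-normalised and pattern-corrected inhibition of the luciferase reporter signal at the single screening dose is 50% or more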
HSP90 inh: HSP90 refolding inhibition in rabbit reticulocyte lysate. actives 0.91% (n = 290,000). inhibition, % at 5.6 µM. AID 1789. luciferase refolding luminescence, 3 h;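 active = inhibition above the screen-wide mean plus 3 SD, computed separately per campaign, cut at about 16% in these data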;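 note: 0% = DMSO wells and 100% = 60 µM geldanamycin wells; inhibitors lower the luminescence because luciferase stays unfolded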
TWEAK-Fn14 inh: inhibitors of TWEAK-Fn14 interaction signaling; AID 1159606; TWEAK-stimulated Fn14 reporter cells, luciferase luminescence, 8 h; actives 2% (n = 360,000); inhibition, % at 10 µM; in the data active = inhibition above about 50%
HIF-2a inh: HIF-2a inhibition | 786-0 RCC cells HIF-2a reporter, luciferase luminescence, overnight | inhibition, % at 18.8 µM | actives 0.72% (n = 360,000) | AID 624352;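 active = inhibition of the luminescence signal of 40% or more relative to plate controls, in a single-dose primary screen at 18.75 µM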
aSyn 5UTR inh: MLPCN primary screen, SNCA 5' untranslated region | actives 0.82% (n = 300,000) | inhibition, % (tested at 7.5 µM) | alpha-synuclein 5'UTR reporter, inhibitor activity; in the data active = inhibition above about 60%;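 note: H4 neuroglioblastoma cells stably carrying SNCA 5'UTR luciferase fusion; 0% = DMSO wells and 100% = positive control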
* hit, by the source's call; . = no result given; ! = a repeat was not active.

SMILES	TRAIL sens C8	TROY signal inh	HSP90 inh	TWEAK-Fn14 inh	HIF-2a inh	aSyn 5UTR inh
CCOC(=O)c1cnc2ccccc2c1Nc1ccc2c(c1)OCCO2	15.6	77.0*	5.6	91.9*	32.2	-17.8
CC(C)Cc1ccc(-c2ccc3nccn3c2)cc1	8.8	-11.4	.	8.3	-145.3	.
CC1C(=O)N(Cc2cn(CCC3OCCO3)nn2)CCS(=O)(=O)N1Cc1ccc(-c2ccc(Cl)c(Cl)c2)cc1 (stereo not drawn)	11.7	37.0	.	56.0*	-14.8	.
CC(C)CN(C(=O)CSc1nc(-c2ccccc2)cn1N)c1c(N)n(Cc2ccccc2)c(=O)[nH]c1=O	17.3	53.5*	.	43.2	-106.5	-49.6
COc1ccc(/C=C2\SC(=S)N(CCC(=O)Nc3cccc(O)c3)C2=O)cc1	20.4	-1.6	4.0	-16.0	39.8	-5.8
Cc1cccc(C)c1NC(=O)C1(C)CSCC(=O)N1Cc1cccc(C(F)(F)F)c1 (stereo not drawn)	-4.0	.	.	.	2.7	.
Cn1c(C(=O)O)c(CC(=O)Nc2ccc3c(c2)OCCO3)c2ccccc21	-2.9	76.9*	4.7	91.6*	28.9	-44.1
COCCNC(=O)C1CCCN(C(=O)c2nc3ccccc3s2)CC1 (stereo not drawn)	-13.4	23.7	.	8.8	8.1	.
CN(C)c1ccc(Nc2ncnc3ccc(Br)cc23)cc1	-6.4	48.0	-2.8	82.2*	-13.6	-71.6
CCOCC(=O)Nc1nc(C)cc(C)n1	1.2	-0.7	-3.1	-5.2	14.9	-9.8
O=C(CCNS(=O)(=O)c1ccc2c(c1)CCC(=O)N2)Nc1ccc2c(c1)OCCO2	-4.6	56.4*	1.7	68.1*	18.1	-19.6
CNC(=O)/C(C#N)=C/c1cccc(Oc2ccccc2)c1	23.4	-80.0	4.2	53.5*	12.8	-24.4
CC(=O)Nc1cccc(NC(=O)CSc2ccc(-c3ccccn3)nn2)c1	12.9	3.5	1.5	-0.8	-20.4	51.9
Cc1sc2ncnc(N3CCN(S(=O)(=O)c4ccccc4)CC3)c2c1C	34.0	4.5	.	74.0*	29.9	.
CC(=O)N[C@H](Cc1c[nH]c2ccccc12)C(=O)O	-11.2	9.5	.	-7.4	6.5	8.5
Cc1ccc(NC(=O)CSc2nc3ccccc3c3nc4ccccc4n23)cc1	37.5	-68.7	0.0	-24.5	15.3	110.3*
CCc1ccccc1NC(=S)N=Nc1c(O)n(C)c2ccc(S(=O)(=O)N3CCOCC3)cc12	0.6	-11.5	1.6	-2.4	22.6	80.5*
O=C(Nc1ccccc1Oc1ccccc1)c1cc([N+](=O)[O-])ccc1Cl	-5.1	-16.8	2.0	53.7*	29.4	-9.2
O=C(COc1ccc(-c2nnco2)cc1)N1CCOCC1	-11.6	2.1	.	-9.2	11.0	.
Nc1nc(SCc2ccccc2)c2[nH]cnc2n1	-7.3	7.2	-0.2	8.9	-36.8	-2.9
Cc1ccc(Nc2nnc(SCC(=O)Nc3ncc(S(=O)(=O)c4ccc([N+](=O)[O-])cc4)s3)s2)cc1	32.7	-14.1	0.4	29.3	-5.5	-20.4
CC(C)CC(=O)/C=C/n1c(=S)oc2ccccc21	-6.1	14.7	-0.1	98.6*	90.7*	-48.9
C=CCN=c1scc(-c2ccccc2)n1/N=C/c1ccccn1	53.3*!	-6.2	3.9	-2.5	-246.7	-67.8
COc1ccc(/C=N/Nc2ccccn2)c(OC)c1OC	-22.3	-14.1	-1.1	-41.8	-253.2	-92.1
CCCN(CC(=O)Nc1ccccc1C)C(=O)c1cnc(C)cn1	0.0	-6.1	.	9.3	1.4	.
SMILES	TRAIL sens C8	TROY signal inh	HSP90 inh	TWEAK-Fn14 inh	HIF-2a inh	aSyn 5UTR inh
O=C1CCCCCC(=O)[C@H](O)C[C@H](c2ccccc2)O1	-20.9	-8.6	.	-3.0	-1.1	.
c1ccc(Nc2ccccn2)cc1	-5.7	-24.0	-6.0	-7.1	-6.0	5.5
Cc1ccc(C(=O)NCC(=O)Nc2ccc3c(c2)OCCO3)cc1	13.8	-26.0	.	-6.2	-56.1	-22.4
O=c1[nH]c(CN2CCN(S(=O)(=O)/C=C/c3ccccc3)CC2)nc2ccccc12	18.2	2.8	-2.3	18.7	12.8	15.9
Cc1[nH][nH]c(=O)c1C(c1ccc(-c2ccc(F)cc2)o1)c1c(C)[nH][nH]c1=O	-2.4	-1.4	5.2	4.9	-5.9	-28.0
CCOC(=O)c1c(C)[nH]c(C(=O)OCC(=O)Nc2ccc(Cl)cn2)c1C	-6.0	-19.0	.	-15.7	4.7	.
CCOC(=O)C1=C(C)NC(=O)NC1c1ccc(-c2ccccc2F)o1 (stereo not drawn)	8.5	54.4*	-4.4	16.5	4.5	-18.6
CC(C)C[C@@H]1COc2cc(N3CCC[C@H]3CO)ccc2S(=O)(=O)N1	-4.4	-5.1	.	15.2	-3.2	.
CCc1ccccc1Oc1nc(NC(C)C)nc2ccsc12	-2.3	6.4	.	-26.4	16.7	.
CC(=O)Nc1cccc(NC(=O)NC2CC(=O)N(c3ccc4c(c3)OCCO4)C2)c1 (stereo not drawn)	3.2	-6.8	.	-7.0	-1.0	.
O=C(NC1CCCCC1)C1c2ccccc2OCC(=O)N1Cc1cccnc1 (stereo not drawn)	-5.6	-4.3	.	-15.9	3.1	.
Cc1cccc(Nc2ncnc3ccc(Br)cc23)c1	6.1	26.2	5.1	62.1*	28.4	3.5
Cc1cccc(-c2nc(CSc3nc4c(c(=O)[nH]3)CCC4)c(C)o2)c1	15.0	51.5*	2.9	48.8	5.6	8.1
CN(C)CC(O)c1ccc(C=Cc2ccc(Cl)cc2)cc1 (stereo not drawn)	89.0*	-27.4	.	-100.2	-263.2	.
COC(=O)[C@]12CCCCC=C1N(Cc1ccco1)C(=O)[C@H](CC(=O)NCCC(C)C)C2	5.5	-7.6	.	3.0	9.3	.
CCC(=O)NC(c1ccccc1OC)c1ccc2cccnc2c1O (stereo not drawn)	2.2	6.9	13.6	15.7	13.3	79.9*
Cc1nc(NC(=O)/C=C/c2ccccc2)n[nH]1	1.4	1.4	-0.3	86.2*	20.8	-11.1
Cc1cc(C2=NNC(=NCCc3ccccc3)SC2)c(C)n1-c1c(C)n(C)n(-c2ccccc2)c1=O	-18.6	-2.4	-1.1	57.4*	-0.3	-10.9
CCCCNC(=O)c1nc(C2CCN(S(=O)(=O)c3ccc(OC(F)(F)F)cc3)CC2)oc1-c1ccccc1	10.6	.	.	.	3.6	.
COc1ccccc1NC(=O)Nc1nc(CC(=O)N2CCN(c3ccc(F)cc3)CC2)cs1	16.3	39.9	.	50.9*	-2.7	14.8
CCOC(=O)c1ccc(N/C=C/C(=O)c2ccco2)cc1	50.6*	-9.4	5.4	-12.1	-266.7	-85.0
